Screen size: about 69,000 compounds; about 8,600 (12%) showed an effect of 50% or more. The list comes from a sample in which strong results are over-represented; it also holds similar structures and randomly drawn compounds.
tested on: Plasmodium berghei; test: Screen against P. berghei liver stage (PbLuc), transformed with Luciferase, at 10uM; type: functional, HepG2; conditions: tested at 10 uM

Row | Structure (SMILES) | INHIBITION
1 | CN1CCN(C[C@@H]2CN(Cc3c(Cl)cncc3Cl)C[C@@H]2CO)CC1 | -56.2%
2 | O=C(N[C@@H]1CCN(c2nccc3ccccc23)C[C@H]1O)c1cnccn1 | 5.78%
3 | COc1ccc(CC(=O)NC2CCc3nc(C)cn3C2)cc1 (stereo not given) | 46.6%
4 | CCS(=O)(=O)N1CCc2ccc(NC(=O)NC3CCCCC3)cc21 | 8.41%
5 | c1cncc(-c2nnc(C3(c4ccc5c(c4)OCO5)CCOCC3)o2)c1 | 72.2%
6 | Cc1cnn(CCNCc2csc(-c3ccco3)n2)c1 | -4.9%
7 | CC(C)OCCOCc1cccc(NC(=O)NCc2ccccn2)c1 | 0.139%
8 | Cc1oc(-c2nc(C#N)c(NC(C)C)o2)cc1S(=O)(=O)N1CCCC1 | 34.6%
9 | CC(=O)N1CC[C@@]2(O)CCCC[C@H]2[C@@H]1c1ccc2c(c1)OCO2 | 52.1%
10 | c1csc(CN2CCOCC3(CCN(C4CCOCC4)C3)C2)n1 (stereo not given) | 63.1%
11 | CN(Cc1ccsc1)C(=O)COC(=O)c1cc(Cl)c[nH]1 | 14.8%
12 | O=C(c1cnccn1)N1CCC2(CC1)CCN(Cc1ccccn1)C2=O | 53.2%
13 | CNC(=O)CN1CCC(NC2CSCCc3ccccc32)CC1 (stereo not given) | -18.9%
14 | CC1(C)CN(c2cc(C3CC3)ncn2)C[C@]1(C)O | -1.04%
15 | CC(C)NC(=O)[C@@H](NC(=O)N1CCN(c2ccc(Cl)cc2)CC1)C(C)C | 65.5%
16 | Cc1ncsc1C(=O)N(C)Cc1cccnc1 | -4.865%
17 | NC(=O)c1ccc(OCCCN2CCC3(CC2)OCCCC3O)cc1 (stereo not given) | 47.6%
18 | c1ccc(-c2cnc(CN(Cc3cccnc3)CC3CCCO3)o2)cc1 (stereo not given) | -5.26%
19 | CC(C)n1ccnc1CN1CCCN(C(=O)c2cnn(C)c2)CC1 | 10.9165%
20 | c1ccc2c(c1)CC(CNCc1ccncc1)(N1CCCCC1)C2 | 12.3%
21 | CC(C)CCC(=O)NCC(=O)N1CCCCCC1c1ccco1 (stereo not given) | 19.3%
22 | CCC(C)N(Cc1cc(C)n[nH]1)Cc1ccccc1Cl (stereo not given) | 79%
23 | CCOCC1c2c(cnn2CC2CC2)CCN1Cc1nccs1 (stereo not given) | 30.3%
24 | CCOC(=O)N1[C@@H](c2ccco2)[C@@H](C(=O)NC)C[C@]12CCCCNC2=O | 42.7%
25 | CNC(=O)CCc1cc(C)nc(C2CCN(C(=O)CN(C)C)CC2)c1 | 4.9%
26 | CC(C)NC(=O)c1cc2c([nH]c1=O)CC(c1cccs1)CC2=O (stereo not given) | 62.3%
27 | Fc1ccc(OCC2CCCO2)c(NCc2cn3cccnc3n2)c1 (stereo not given) | 59.3%

Row | Structure (SMILES) | INHIBITION
28 | O=C(NCC(=O)N1CCCCC1)c1ccoc1 | 17.3%
29 | CC/C=C(/C)C(=O)N1CCN(C2=NCC(C)S2)CC1 (stereo not given) | 30.3%
30 | Cn1ccc(CN2CCCC23CCNCC3)n1 | -12.1%
31 | CCOCCCNC(=O)c1cc(OC)c2ccoc2c1 | 6.11%
32 | O=C(CSC1CCCC1)N1CCN(C(=O)C2CC2c2ccccc2)CC1 (stereo not given) | 46.4%
33 | CN(C)c1ncccc1CNC(=O)N1CCCC1CN1CCCC1 (stereo not given) | 57.8%
34 | COCC1Cn2nnc(-c3cnn(C)c3)c2CN1Cc1ccc(C)o1 (stereo not given) | -1.12%
35 | CC(=O)N1CCCC1(C(=O)N1CCCC1)c1cnccn1 (stereo not given) | 6.35%
36 | Cc1ccc(S(=O)(=O)Nc2ccc(=O)n(C)c2)cc1 | 46.5%
37 | COc1ccc2c(c1)OCC(CNC(=O)c1ccncc1)C2 (stereo not given) | 4.2%
38 | Cc1nonc1CN(C)Cc1nc(-c2cccc(F)c2F)oc1C | 8.99%
39 | CC(C)c1nc(N2CCC(N3CCSCC3)CC2)c2cnn(C)c2n1 | 21.1%
40 | CN1CCCCC12CCN(c1nncs1)CC2 | -0.804%
41 | O=C(CCCOc1cccc(F)c1)N1CCCC(n2cncn2)C1 (stereo not given) | -49.5%
42 | c1cnn(Cc2ccc(CN3CCC4(CCNCC4)C3)cc2)c1 | 60.3%
43 | CCc1nnc2n1CCN(Cc1cc(Cl)c3c(c1)OCCCO3)C2 | 23.6%
44 | Cc1cc(S(=O)(=O)NCC(O)c2sccc2C)ccc1F (stereo not given) | 13.9%
45 | CCn1cc(CN(C)C(=O)c2cc(C(F)(F)F)n(C)n2)cn1 | -6.42%
46 | CN(C)Cc1ccnc(C2CN(Cc3c(F)cccc3F)CCO2)n1 (stereo not given) | 8.53%
47 | N[C@@H](Cc1ccccc1)c1nnc(S(=O)(=O)Cc2cccc(Cl)c2)o1 | -3.73%
48 | O=C(CN1CCOC(Cn2cccn2)C1)NCc1ccccn1 (stereo not given) | 11.2%
49 | CC1CN(CC(=O)NC(C2CC2)C2CC2)CCN1Cc1nccn1C (stereo not given) | -43.05%
50 | CNc1[nH]nc(N)c1NC(=O)c1ccccc1 | 17.6%
51 | Cc1cccc(CN2C[C@@H]3COC[C@]3(CNC(=O)C3CCC3)C2)c1 | 65.7%
52 | Cc1cnn(CC2CCCN2CC(=O)Nc2cc(C)nn2C)c1 (stereo not given) | 38.6%
53 | CCOC(=O)[C@]12CCCN(Cc3cccs3)C[C@H]1CN(C(C)=O)C2 | 51.4%
54 | Cc1nc(CN2CCCC(N(C)CCc3ccncc3)C2)no1 (stereo not given) | 25.7%

Row | Structure (SMILES) | INHIBITION
55 | O=C(NC1CC1)c1cc(Cl)ccc1-n1cnnn1 | -3.59%
56 | Cc1ccc(NC(=O)C2CSCN2C(=O)c2cccnc2)c(C)c1 (stereo not given) | 0.8%
57 | CC(C)(C)c1cnc(CN2CCC[C@H]2CO)o1 | 34.1%
58 | CCC(CNC(=O)c1ccco1)N1CCc2ccccc2C1 (stereo not given) | 51.4%
59 | Cc1nc(C)n(CC2CN(CC(=O)Nc3ccncc3)CCO2)n1 (stereo not given) | 64.1%
60 | CCN1CC2(CC1=O)CN(C(C)=O)CCN(S(C)(=O)=O)C2 (stereo not given) | 26%
61 | c1coc(COCc2ncn3c2CN(Cc2cccs2)CCC3)c1 | 56.7%
62 | CC(=O)N1CCc2c(nc(N(C)C)nc2N(C)CCCC2CCCO2)C1 (stereo not given) | 21.7%
63 | Cc1ccccc1C(=O)N1CCCn2nnc(Cn3cccn3)c2C1 | -16.9%
64 | CCCC(=O)N1CCC(c2cc3cccnc3c(O)n2)CC1 | 1.62%
65 | CC(C)c1nc2n(n1)CC(NCc1nnc(C3CC3)o1)CC2 (stereo not given) | -2.53%
66 | CCCc1nc(CN(CC)Cc2ccc(O)c(C(=O)O)c2)no1 | 14.3%
67 | Cc1cccc(Cn2cc(C)c(N)n2)c1 | 2.6%
68 | O=C(CCS(=O)(=O)c1ccccc1)NC1CCOC2(CCOCC2)C1 (stereo not given) | 12.1%
69 | CC(C)N(C)S(=O)(=O)c1ccc2c(c1)CCN(C(=O)c1cnccn1)C2 | 28.8%
70 | O=C(NCCCC(=O)N1Cc2ccccc2C1)NCc1cccnc1 | 66.3%
71 | Cn1nc(C2CCCN(Cc3cc(F)ccc3F)C2)c2nccnc21 (stereo not given) | 40%
72 | CCc1nnc(CN2CCN(C(C)=O)CC2)o1 | 9.65%
73 | COCCN(Cc1ccccn1)C(=O)CC1OCCc2ccccc21 (stereo not given) | 10.9%
74 | CCc1nn(C)c(Cl)c1CN1CCCC2(C1)CN(C)C(=O)O2 (stereo not given) | 14.9%
75 | Cc1ccc(C)n1-c1ccsc1C(=O)NCC(=O)N1CCCC1 | -7.7%
76 | Cc1oncc1C(=O)NCc1cc(=O)n2c(n1)CN(C(C)C)CCC2 | 35.4%
77 | Cn1c(C(=O)N(CC(N)=O)C2CCCC2)cc(Cl)c1Cl | -25.6%
78 | Cn1cc(CNC2CCOCC2)c(-c2cc3ccccc3o2)n1 | 39.6%
79 | Fc1ccc2c(C3=CCN(Cc4nnc(C5CCC5)o4)CC3)c[nH]c2c1 | 34.6%
80 | CCn1ncc(CNC(=O)c2cn(CCC3CCCCN3)nn2)c1C (stereo not given) | 83.8%
81 | O=C(c1ccccc1F)N1CC2(CCNCC2)c2cc(Cl)ccc21 | -27%

Row | Structure (SMILES) | INHIBITION
82 | CC1(C(=O)N2CCOCC2)CN(CC2CCOCC2)CCO1 (stereo not given) | 7.25%
83 | COC(=O)c1ccc(C(=O)NCc2ccc(Br)cc2)cn1 | 45.8%
84 | CCCc1cc(C(=O)N2CC(c3ccncc3)C2)ccn1 | 8.64%
85 | COc1ccc(C)cc1NC(=O)Cn1nc(C)c(C#N)c1N | 16.8%
86 | COCCC(=O)N1CC[C@H]2O[C@@H](C)C[C@H]2C1 | 64.9%
87 | Cn1cc(C2COC3(CCN(C(=O)c4ccccn4)CC3)C2)cn1 (stereo not given) | 42.7%
88 | Cc1ccc(S(=O)(=O)N(C)c2ccsc2C(=O)NCC(C)C)cc1 | 28.4%
89 | CCc1n[nH]c(C2CN(Cc3nc(C4CC4)no3)CCO2)n1 (stereo not given) | 64.9%
90 | CC(C)(C)c1ccc(-n2ncc3c2CCCC3N)cc1 (stereo not given) | 22.6%
91 | CCc1ccc2c(c1)C(CCNC(=O)Cc1ccc(F)cc1)C(=O)N2 (stereo not given) | 53.6%
92 | CN(C)c1nc(NCCCN2CCc3ccccc32)ncc1F | 55.1%
93 | Cn1cccc1C(O)CNC(=O)c1ccc(C(F)(F)F)cc1 (stereo not given) | -118%
94 | Cc1[nH]c2c(C)ccc(C)c2c1CC(=O)NCCNc1cccnc1 | -17.2%
95 | Cn1cc(-c2cnc(-c3ccnn3C)nc2)cc1C(=O)N1CCCC1 | -4.26%
96 | Cn1ncc2c(NCCCOc3cccnc3)nc(C3CCCC3)nc21 | 44.8%
97 | CC(C)N(C)CC(=O)NCCc1nc(C(F)(F)F)cs1 | -48.9%
98 | Nc1cc(-c2cccs2)nn(CC(=O)NCC2CCCCC2)c1=O | 6.32%
99 | CN(Cc1cn2c(n1)CN(C(=O)C1CCOCC1)CC2)Cc1ccco1 | -8.94%
100 | Cc1ccc(N2CC[C@H]3OCC[C@@]3(C(=O)N(C)C)C2)nn1 | 24.3%
101 | Cc1nc(CN2CCN(C(=O)NC(C)c3cccnc3)CC2)cs1 (stereo not given) | 41.5%
102 | CC(=O)NCC(=O)N1CCn2cc(CN(C)Cc3ccco3)nc2C1 | 42.5%
103 | CNC(=O)c1ccc(C2CN(C(=O)c3c[nH]nc3C)CCO2)nc1 (stereo not given) | -20.2%
104 | CCCc1cc(C(=O)NC(C)c2ccccc2)n(C)n1 (stereo not given) | 8.7%
105 | Cc1c(Cn2cc(Cl)c(N)n2)cnn1C | 17.8%

Source: ChEMBL document CHEMBL4513216, “Probing the Open Global Health Chemical Diversity Library for Multistage-Active Starting Points for Next-Generation Antimalarials” (ACS Infect Dis, 2020)
